# ± gives the standard deviation.
# T1: HaloTag-ATRX ADD domain (163-292)
# T1 chain: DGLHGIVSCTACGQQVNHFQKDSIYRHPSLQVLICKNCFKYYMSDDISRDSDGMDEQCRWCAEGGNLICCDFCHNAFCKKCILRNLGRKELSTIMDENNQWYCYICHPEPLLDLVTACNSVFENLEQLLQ
# Experiments:
# Assay in all cases: peptide microarray binding signal (635 nm), min-max normalized on array (fraction of array maximum); higher = stronger binding
# Conditions in all cases: peptide region: H3 1-13
# [1] = target: T1, HaloTag-ATRX ADD domain (163-292)
# Procedure: (§1)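 Histone 13-mer peptides were synthesized as cellulose conjugates with a C-terminal 20-atom PEG linker and printed in triplicate on nitrocellulose. The sequence given is the unmodified backbone; PTMs (Kme1/2/3, Kac, Sph/Tph, Rme/Rme2a/Rme2s, Rcit) are listed in the label and the 'peptide modifications' condition. Slides were probed at 4 °C for 1 h with biotin-labelled (HQ)5-HaloTag reader fusions (ATRX-ADD, ING2-PHD) then streptavidin-Alexa647, or with rabbit histone antibodies then anti-rabbit Alexa647. The mean 635 nm signal of the triplicate spots was scaled 0-1 between the lowest and highest values on each array.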
# [2] = target: HaloTag-ING2 PHD (mouse Ing2 200-280)
# Procedure: as §1
# [3] = target: anti-H3K4me3 antibody ab8580
# Procedure: as §1
# [4] = target: anti-H3K9me3 antibody ab8898
# Procedure: as §1
# [5] = peptide modifications: H3R2cit H3K4me2, binder concentration: 1:2,000 dilution
# [6] = peptide modifications: H3R2cit H3K4me2, binder concentration: 1:10,000 dilution
# [7] = peptide modifications: H3R2cit H3K9me3, binder concentration: 1:2,000 dilution
# [8] = peptide modifications: H3R2cit H3K9me3, binder concentration: 1:10,000 dilution
# [9] = peptide modifications: H3R2me1 H3K9ac, binder concentration: 1:2,000 dilution
# [10] = peptide modifications: H3R2me1 H3K9ac, binder concentration: 1:10,000 dilution
# [11] = peptide modifications: H3R2cit H3K9me1, binder concentration: 1:2,000 dilution
# [12] = peptide modifications: H3R2cit H3K9me1, binder concentration: 1:10,000 dilution
# [13] = peptide modifications: H3K9me3, binder concentration: 1:2,000 dilution
# [14] = peptide modifications: H3K9me3, binder concentration: 1:10,000 dilution
# [15] = peptide modifications: H3K9me3 H3S10ph, binder concentration: 1:2,000 dilution
# [16] = peptide modifications: H3K9me3 H3S10ph, binder concentration: 1:10,000 dilution
# [17] = peptide modifications: H3R2cit H3K9me2, binder concentration: 1:2,000 dilution
# [18] = peptide modifications: H3R2cit H3K9me2, binder concentration: 1:10,000 dilution
# [19] = peptide modifications: H3R2cit H3K4me1, binder concentration: 1:2,000 dilution
# [20] = peptide modifications: H3R2cit H3K4me1, binder concentration: 1:10,000 dilution
# [21] = peptide modifications: H3R2cit, binder concentration: 1:2,000 dilution
# [22] = peptide modifications: H3R2cit, binder concentration: 1:10,000 dilution
# [23] = peptide modifications: H3R2me1 H3K4me1, binder concentration: 1:2,000 dilution
# [24] = peptide modifications: H3R2me1 H3K4me1, binder concentration: 1:10,000 dilution
binder,measurement,setting,value
ARTKQTARKSTGG [H3 1-13 A Rcit T Kme2 Q T A R K S T G G],peptide microarray binding signal,"[1]; peptide modifications: H3R2cit H3K4me2, binder concentration: 50 nM",0.00959 ± 0.00044
same,peptide microarray binding signal,"[1]; peptide modifications: H3R2cit H3K4me2, binder concentration: 500 nM",0.0222 ± 0.0016
same,peptide microarray binding signal,"[2]; peptide modifications: H3R2cit H3K4me2, binder concentration: 10 nM",0.0839 ± 0.0012
same,peptide microarray binding signal,"[2]; peptide modifications: H3R2cit H3K4me2, binder concentration: 100 nM",0.149 ± 0.043
same,peptide microarray binding signal,[3]; [5],0.126 ± 0.023
same,peptide microarray binding signal,[3]; [6],0.128 ± 0.017
same,peptide microarray binding signal,[4]; [5],0.00533 ± 0.00032
same,peptide microarray binding signal,[4]; [6],0.00352 ± 0.00019
ARTKQTARKSTGG [H3 1-13 A Rcit T K Q T A R Kme3 S T G G],peptide microarray binding signal,"[1]; peptide modifications: H3R2cit H3K9me3, binder concentration: 50 nM",0.435 ± 0.044
same,peptide microarray binding signal,"[1]; peptide modifications: H3R2cit H3K9me3, binder concentration: 500 nM",0.525 ± 0.024
same,peptide microarray binding signal,"[2]; peptide modifications: H3R2cit H3K9me3, binder concentration: 10 nM",0.0492 ± 0.0064
same,peptide microarray binding signal,"[2]; peptide modifications: H3R2cit H3K9me3, binder concentration: 100 nM",0.0792 ± 0.014
same,peptide microarray binding signal,[3]; [7],0.137 ± 0.007
same,peptide microarray binding signal,[3]; [8],0.0635 ± 0.0071
same,peptide microarray binding signal,[4]; [7],0.676 ± 0.04
same,peptide microarray binding signal,[4]; [8],0.408 ± 0.044
ARTKQTARKSTGG [H3 1-13 A Rme T K Q T A R Kac S T G G],peptide microarray binding signal,"[1]; peptide modifications: H3R2me1 H3K9ac, binder concentration: 50 nM",0.0167 ± 0.0025
same,peptide microarray binding signal,"[1]; peptide modifications: H3R2me1 H3K9ac, binder concentration: 500 nM",0.121 ± 0.14
same,peptide microarray binding signal,"[2]; peptide modifications: H3R2me1 H3K9ac, binder concentration: 10 nM",0.0337 ± 0.00085
same,peptide microarray binding signal,"[2]; peptide modifications: H3R2me1 H3K9ac, binder concentration: 100 nM",0.0529 ± 0.0063
same,peptide microarray binding signal,[3]; [9],0.0105 ± 0.0012
same,peptide microarray binding signal,[3]; [10],0.00999 ± 0.00055
same,peptide microarray binding signal,[4]; [9],0.085 ± 0.13
same,peptide microarray binding signal,[4]; [10],0.0364 ± 0.046
ARTKQTARKSTGG [H3 1-13 A Rcit T K Q T A R Kme S T G G],peptide microarray binding signal,"[1]; peptide modifications: H3R2cit H3K9me1, binder concentration: 50 nM",0.0233 ± 0.0034
same,peptide microarray binding signal,"[1]; peptide modifications: H3R2cit H3K9me1, binder concentration: 500 nM",0.0804 ± 0.019
same,peptide microarray binding signal,"[2]; peptide modifications: H3R2cit H3K9me1, binder concentration: 10 nM",0.0313 ± 0.0068
same,peptide microarray binding signal,"[2]; peptide modifications: H3R2cit H3K9me1, binder concentration: 100 nM",0.0512 ± 0.0034
same,peptide microarray binding signal,[3]; [11],0.00831 ± 0.0015
same,peptide microarray binding signal,[3]; [12],0.0097 ± 0.00085
same,peptide microarray binding signal,[4]; [11],0.0064 ± 0.00042
same,peptide microarray binding signal,[4]; [12],0.00375 ± 0.00014
ARTKQTARKSTGG [H3 1-13 A R T K Q T A R Kme3 S T G G],peptide microarray binding signal,"[1]; peptide modifications: H3K9me3, binder concentration: 50 nM",0.422 ± 0.025
same,peptide microarray binding signal,"[1]; peptide modifications: H3K9me3, binder concentration: 500 nM",0.417 ± 0.049
same,peptide microarray binding signal,"[2]; peptide modifications: H3K9me3, binder concentration: 10 nM",0.0205 ± 0.0055
same,peptide microarray binding signal,"[2]; peptide modifications: H3K9me3, binder concentration: 100 nM",0.0183 ± 0.0029
same,peptide microarray binding signal,[3]; [13],0.0544 ± 0.038
same,peptide microarray binding signal,[3]; [14],0.0262 ± 0.0086
same,peptide microarray binding signal,[4]; [13],0.228 ± 0.047
same,peptide microarray binding signal,[4]; [14],0.169 ± 0.11
ARTKQTARKSTGG [H3 1-13 A R T K Q T A R Kme3 Sph T G G],peptide microarray binding signal,"[1]; peptide modifications: H3K9me3 H3S10ph, binder concentration: 50 nM",0.188 ± 0.014
same,peptide microarray binding signal,"[1]; peptide modifications: H3K9me3 H3S10ph, binder concentration: 500 nM",0.207 ± 0.011
same,peptide microarray binding signal,"[2]; peptide modifications: H3K9me3 H3S10ph, binder concentration: 10 nM",0.00597 ± 0.00034
same,peptide microarray binding signal,"[2]; peptide modifications: H3K9me3 H3S10ph, binder concentration: 100 nM",0.0173 ± 0.0046
same,peptide microarray binding signal,[3]; [15],0.00283 ± 0.001
same,peptide microarray binding signal,[3]; [16],0.000913 ± 0.00014
same,peptide microarray binding signal,[4]; [15],0.085 ± 0.021
same,peptide microarray binding signal,[4]; [16],0.049 ± 0.01
ARTKQTARKSTGG [H3 1-13 A Rcit T K Q T A R Kme2 S T G G],peptide microarray binding signal,"[1]; peptide modifications: H3R2cit H3K9me2, binder concentration: 50 nM",0.0526 ± 0.0021
same,peptide microarray binding signal,"[1]; peptide modifications: H3R2cit H3K9me2, binder concentration: 500 nM",0.112 ± 0.0057
same,peptide microarray binding signal,"[2]; peptide modifications: H3R2cit H3K9me2, binder concentration: 10 nM",0.0306 ± 0.0059
same,peptide microarray binding signal,"[2]; peptide modifications: H3R2cit H3K9me2, binder concentration: 100 nM",0.056 ± 0.011
same,peptide microarray binding signal,[3]; [17],0.0151 ± 0.001
same,peptide microarray binding signal,[3]; [18],0.013 ± 0.0011
same,peptide microarray binding signal,[4]; [17],0.0265 ± 0.0012
same,peptide microarray binding signal,[4]; [18],0.00986 ± 0.00045
ARTKQTARKSTGG [H3 1-13 A Rcit T Kme Q T A R K S T G G],peptide microarray binding signal,"[1]; peptide modifications: H3R2cit H3K4me1, binder concentration: 50 nM",0.00831 ± 0.00021
same,peptide microarray binding signal,"[1]; peptide modifications: H3R2cit H3K4me1, binder concentration: 500 nM",0.0204 ± 0.0024
same,peptide microarray binding signal,"[2]; peptide modifications: H3R2cit H3K4me1, binder concentration: 10 nM",0.0217 ± 0.0012
same,peptide microarray binding signal,"[2]; peptide modifications: H3R2cit H3K4me1, binder concentration: 100 nM",0.148 ± 0.015
same,peptide microarray binding signal,[3]; [19],0.0371 ± 0.0013
same,peptide microarray binding signal,[3]; [20],0.02 ± 0.0022
same,peptide microarray binding signal,[4]; [19],0.00468 ± 0.0004
same,peptide microarray binding signal,[4]; [20],0.00202 ± 3.2e-05
ARTKQTARKSTGG [H3 1-13 A Rcit T K Q T A R K S T G G],peptide microarray binding signal,"[1]; peptide modifications: H3R2cit, binder concentration: 50 nM",0.00937 ± 0.00037
same,peptide microarray binding signal,"[1]; peptide modifications: H3R2cit, binder concentration: 500 nM",0.0298 ± 0.0055
same,peptide microarray binding signal,"[2]; peptide modifications: H3R2cit, binder concentration: 10 nM",0.012 ± 0.0023
same,peptide microarray binding signal,"[2]; peptide modifications: H3R2cit, binder concentration: 100 nM",0.0101 ± 0.001
same,peptide microarray binding signal,[3]; [21],0.00315 ± 0.00061
same,peptide microarray binding signal,[3]; [22],0.00126 ± 0.00016
same,peptide microarray binding signal,[4]; [21],0.00101 ± 0.00014
same,peptide microarray binding signal,[4]; [22],0.000577 ± 1.6e-05
ARTKQTARKSTGG [H3 1-13 A Rme T Kme Q T A R K S T G G],peptide microarray binding signal,"[1]; peptide modifications: H3R2me1 H3K4me1, binder concentration: 50 nM",0.00746 ± 0.00026
same,peptide microarray binding signal,"[1]; peptide modifications: H3R2me1 H3K4me1, binder concentration: 500 nM",0.0155 ± 0.00095
same,peptide microarray binding signal,"[2]; peptide modifications: H3R2me1 H3K4me1, binder concentration: 10 nM",0.0585 ± 0.006
same,peptide microarray binding signal,"[2]; peptide modifications: H3R2me1 H3K4me1, binder concentration: 100 nM",0.147 ± 0.034
same,peptide microarray binding signal,[3]; [23],0.0545 ± 0.02
same,peptide microarray binding signal,[3]; [24],0.023 ± 0.0071
same,peptide microarray binding signal,[4]; [23],0.00248 ± 0.00029
same,peptide microarray binding signal,[4]; [24],0.00127 ± 1.3e-05

# From the supplement of paper PMC4022240
